From PubChem BioAssay (NCATS)
Inconclusive results are not listed. Calls of active or inactive are those of the source. Calls come from the whole dose curve; as a rule, active = well fitted cell-killing curve with a large enough effect; inconclusive = small, poorly fitted or top-dose-only effect, or effect the other way; inactive = no such curve, though single readings can be large or run the other way.

Test: Quantitative High-Throughput drug screen in 47 multiple myeloma cell lines against the NCATS MIPE library collection: KMS11_JCRBsus cell viability assay (AID 1919873); note: nearly all actives have a fitted effect of over 50% in size
Settings: KMS11 myeloma viability, CellTiter-Glo ATP luminescence, 48 h; series mostly up to 45.8 µM
Text: PI: Beverly A. Mock Ph.D.
Laboratory of Cancer Biology and Genetics,
Center for Cancer Research, National Cancer Institute,
National Institute of Health, Bethesda, Maryland
Drug resistance and disease progression are common in multiple myeloma (MM) patients, underscoring the need for new therapeutic combinations. […] We hypothesized that effective combinations would reduce MYC expression and enhance p16 activity. […] These preclinical data identify potentially useful drug combinations for evaluation in drug-resistant MM and reveal potential mechanisms of combined drug sensitivity.
Described herein is the primary MIPE qHTS used to cherrypick compounds. Validated compounds were then further tested for potential synergistic activiy.
[1] Peat TJ, Gaikwad SM, Dubois W, Gyabaah-Kessie N, Zhang S, Gorjifard S, Phyo Z, Andres M, Hughitt VK, Simpson RM, Miller MA, Girvin AT, Taylor A, Williams D, D'Antonio N, Zhang Y, Rajagopalan A, Flietner E, Wilson K, Zhang X, Shinn P, Klumpp-Thomas C, McKnight C, Itkin Z, Chen L, Kazandijian D, Zhang J, Michalowski AM, Simmons JK, Keats J, Thomas CJ, Mock BA. Drug combinations identified by high-throughput screening promote cell cycle transition and upregulate Smad pathways in myeloma. Cancer Lett. 2023 Aug 1;568:216284. doi: 10.1016/j.canlet.2023.216284. Epub 2023 Jun 24. PMID: 37356470; PMCID: PMC10408729.
SEQUENCE No. (e.g., 1, 2, 3, etc.); […] (e.g., Cells, Incubation, Reagent, etc.); VALUE and DESCRIPTION.
1; Cells; 5 uL; white, solid bottom 1536-well Greiner assay plate.
2; Compounds; 23 nL; Kalypsis pin tool (Wako USA) equipped with a 1536-well pin head to transfer to the assay plates.
3; Incubation; 48 hours; 37C incubation.
4; Reagent;5uL; CellTiter Glo (Promega).
5; Detector; 425V; Luminescence; Viewlux PerkinElmer.
NOTES (numbers refer to Sequence numbers above)
1. The cell-based screening methods employed in this study were like those previously published. Briefly, the corresponding myeloma cell lines were screened in 1,536-well plates with 500 cells, 5-uL per well for inhibition of cell viability (assessed by measuring ATP levels with CellTiterGlo).
2. NCATS MIPE 4.0 library of approved and investigational drugs were added using the Kalypsis pin tool. Wells treated with DMSO only for 100% viability and media only for 0% viability were used as controls.
3. The assay plates were covered and incubated for 48 hours in a 37C, 5% CO2 incubator with controlled humidity.
4. After 48 hours, CellTilter-GloTM luminescent substrate mix (Promega) reagent was added to the assay plate and plates we incubated for 5 min at room temperature.
5. Signal was measured as median relative luminescence units on a ViewLux (PerkinElmer) multiplate reader.
[1] Heske CM, Davis MI, Baumgart JT, Wilson K, Gormally MV, Chen L, Zhang X, Ceribelli M, Duveau DY, Guha R, Ferrer M, Arnaldez FI, Ji J, Tran HL, Zhang Y, Mendoza A, Helman LJ, Thomas CJ. Matrix Screen Identifies Synergistic Combination of PARP Inhibitors and Nicotinamide Phosphoribosyltransferase (NAMPT) Inhibitors in Ewing Sarcoma. Clin Cancer Res. 2017 Dec 1;23(23):7301-7311. doi: 10.1158/1078-0432.CCR-17-1121. Epub 2017 Sep 12. PMID: 28899971; PMCID: PMC6636827.
Potency is the fitted concentration of half-maximal effect.

SMILES | Potency
CC(C)c1ccccc1Cc1cc(C(=O)Nc2ccc(S(=O)(=O)c3ccccc3C(C)(C)C)cc2)c(O)c(O)c1O | 5260 nM (active)
C=CC(=O)Nc1cc2c(Nc3ccc(F)c(Cl)c3)ncnc2cc1OCCCN1CCOCC1 | 9350 nM (active)
Cc1c(Cn2c(C)nc3c(C(=O)O)cc(N4CCOCC4)cc32)cccc1C(F)(F)F | inactive
O=C(NCCS(=O)(=O)c1ccc(C(F)(F)F)cn1)c1ccc(Cl)cc1 | inactive
CC(C)Nc1cc(C(F)(F)F)cc2nc(NC(=O)c3cccnc3)nn12 | inactive
COc1ccc(-n2nc(C(N)=O)c3c2C(=O)N(c2ccc(N4CCCCC4=O)cc2)CC3)cc1 | inactive
CCOC(=O)C1=C(C)NC2=C(C(=O)CC(C)(C)C2)C1c1ccc(-c2ccccc2)cc1 (stereo not given) | 18700 nM (active)
Nc1ccc(S(=O)(=O)Nc2ncccn2)cc1 | inactive
CC(=O)Nc1sc2c(c1-c1nc3ccccc3s1)CNC2 | 13200 nM (active)
C=CC(=O)Nc1cccc(Oc2nc(Nc3ccc(N4CCN(C)CC4)cc3OC)ncc2Cl)c1 | 13200 nM (active)
Cc1[nH]c2ccccc2c1CCNCc1ccc(C=CC(=O)NO)cc1 | 66.2 nM (active)
Cc1ccc2nc(NC(=O)CSc3nc4c(c(=O)n3-c3ccccc3)SCC4)sc2c1 | 8330 nM (active)
C[C@@H](Oc1cc(-c2cnn(C3CCNCC3)c2)cnc1N)c1c(Cl)ccc(F)c1Cl | 2640 nM (active)
Cc1cc(Nc2nc(N[C@@H](C)c3ccc(F)cc3)c(C#N)cc2F)n[nH]1 | 469 nM (active)
O=C(C=Cc1cccc(S(=O)(=O)Nc2ccccc2)c1)NO | 1210 nM (active)
CC1(C)CC(=O)c2c(C(F)(F)F)nn(-c3ccc(C(N)=O)c(NC4CCC(OC(=O)CN)CC4)c3)c2C1 (stereo not given) | 118 nM (active)
Cn1cc(-c2ccncc2)c(-c2ccc(OCc3ccc4ccccc4n3)cc2)n1 | 8330 nM (active)
O=C(c1ccc(Nc2nccc(-c3cc4ccccc4s3)n2)cc1)N1CCC(N2CCCC2)CC1 | 5900 nM (active)
CNC(=O)CN1CCC(Oc2cc3c(Nc4cccc(Cl)c4F)ncnc3cc2OC)CC1 | 37.2 nM (active)
CC[C@H](CO)Nc1nc(NCc2ccccc2)c2ncn(C(C)C)c2n1 | 20900 nM (active)

SMILES | Potency
Cc1cn(-c2cc(NC(=O)c3ccc(C)c(Nc4nccc(-c5cccnc5)n4)c3)cc(C(F)(F)F)c2)cn1 | 5260 nM (active)
CC=C1NC(=O)[C@H]2CSSCCC=C[C@H](CC(=O)N[C@H](C(C)C)C(=O)N2)OC(=O)[C@H](C(C)C)NC1=O | 18.7 nM (active)
CCC1=C[C@@H]2CN(C1)Cc1c([nH]c3ccccc13)[C@@](C(=O)OC)(c1cc3c(cc1OC)N(C)[C@@H]1[C@@](O)(C(=O)OC)[C@H](OC(C)=O)[C@]4(CC)C=CCN5CC[C@]31[C@@H]54)C2 | 8.3 nM (active)
CNC(=O)c1c(F)cccc1Nc1nc(Nc2cc3c(cc2OC)CCN3C(=O)CN(C)C)nc2[nH]ccc12 | 66.2 nM (active)
Nc1cccc(-c2cc3c(Oc4cccc(O)c4)ncnc3[nH]2)c1 | 7430 nM (active)
Cc1ccc(C(=O)Nc2cccc(C(F)(F)F)c2)cc1-c1ccc2nc(NCCN3CCOCC3)ncc2c1 | 2960 nM (active)
CC(C)(O)c1cc2nc(-c3cnc(N)nc3)nc(N3CCOCC3)c2s1 | 18.7 nM (active)
CN1CCN(c2cc(C(=O)Nc3ccc4c(c3)-c3c(c(C(N)=O)nn3-c3ccc(F)cc3)CC4)c(Cl)cn2)CC1 | 8330 nM (active)
CC(C)c1ccc(Cn2ccc3c4c(N)nc(NC5CC5)nc4ccc32)cc1 | 1050 nM (active)
Nc1ccccc1NC(=O)c1ccc(CNc2nccc(-c3cccnc3)n2)cc1 | 662 nM (active)
Cn1c2cc(S(C)=O)sc2c2cnn(Cc3cccc(N)c3)c(=O)c21 (stereo not given) | inactive
O=C(CCCCCCNC(=O)c1cnc(N(c2ccccc2)c2ccccc2)nc1)NO | 7430 nM (active)
CC(C)c1cc(-c2n[nH]c(=O)n2-c2ccc3c(ccn3C)c2)c(O)cc1O | 16.6 nM (active)
CC1(C)O[C@@H]2C[C@@H]3[C@H]4C[C@@H](F)C5=CC(=O)C=C[C@]5(C)[C@@]4(F)[C@@H](O)C[C@]3(C)[C@]2(C(=O)CO)O1 | 4.2 nM (active)
CCCCCN(CCC12CC3CC(CC(C3)C1)C2)C(=O)NCCCc1ccncc1 | 16600 nM (active)
Cc1ccc(NC(=O)C2(c3ccc4c(c3)OC(F)(F)O4)CC2)nc1-c1cccc(C(=O)O)c1 | 46.9 nM (active)
Cc1c(NC(=O)OC[C@@H]2COCCN2)cn2ncnc(Nc3ccc4c(cnn4Cc4cccc(F)c4)c3)c12 | 26400 nM (active)
Cc1nc(N)ncc1-c1nc(N2CCOCC2)c2sc(C(C)(C)O)cc2n1 | 83.3 nM (active)
CN1CCC(CNc2ccc3ncc(-c4cccc(OC(F)(F)F)c4)n3n2)CC1 | 6620 nM (active)
CN1CCN(Cc2ccc(NC(=O)Nc3ccc(Oc4cc(NC(=O)C5CC5)ncn4)cc3)cc2C(F)(F)F)CC1 | 235 nM (active)
